# Bioassay records: PubChem BioAssay, National Center for Advancing Translational Sciences (NCATS)
# LmPK inhibitor = LmPK (Leishmania mexicana) enzyme inhibition; Q27686; purified LmPK, Kinase-Glo ATP luminescence, 1 h; Potency, µM (doses to about 57.5 µM), actives largely listed as inhibitors; 0.37% of 290,000 active; AID 1721
#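 Kinase-Glo luminescence read after 1 h RT reaction of 0.1 nM LmPK with 0.5 mM PEP and 0.1 mM ADP. Activity scaled between uninhibited and enzyme-free controls.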
# CHX counter = affects cycloheximide protein synthesis inhibition readout, counter-screen; cell reporter, cycloheximide protein synthesis inhibition counterscreen; max response, %; 12% of 300,000 active; AID 2314; in the data active means max response mostly above about 13%, no sharp cut-off; inactive means mostly below about 14%; further: read at 38.3 µM for the half of the compounds with a filed dose
# NS1 inh = blocks influenza NS1 protein function. Potency, µM (highest dose often 46.1 µM). 0.4% of 270,000 active; calls by dose curve; further: actives are rising curves; nearly all actives have a fitted effect of over 50% in size
#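 A cell-based growth assay was used: compounds that relieve NS1-induced slow growth of budding yeast raise OD600. Assay medium was yeast nitrogen base with ammonium sulphate and -URA supplement, pH 6.0, with 2% galactose.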
# Shiga toxin inh = inhibitors of Shiga toxin in Vero cells. Vero cells, Shiga toxin protein synthesis inhibition reporter. inhibition, % at 38.7 µM. 9.2% of 290,000 active; in the data active means inhibition mostly above about 28%, no sharp cut-off; inactive means mostly below about 43%
# FBPA Giardia inh = blocks Giardia fructose-bisphosphate aldolase activity; purified Giardia FBPA; Potency, µM (highest dose often 59.6 µM), actives largely listed as inhibitors; 0.71% of 290,000 active; AID 2451; further: nearly all actives have a fitted effect of over 55% in size
# Target sequence (A8B2U2 whole entry, looked up): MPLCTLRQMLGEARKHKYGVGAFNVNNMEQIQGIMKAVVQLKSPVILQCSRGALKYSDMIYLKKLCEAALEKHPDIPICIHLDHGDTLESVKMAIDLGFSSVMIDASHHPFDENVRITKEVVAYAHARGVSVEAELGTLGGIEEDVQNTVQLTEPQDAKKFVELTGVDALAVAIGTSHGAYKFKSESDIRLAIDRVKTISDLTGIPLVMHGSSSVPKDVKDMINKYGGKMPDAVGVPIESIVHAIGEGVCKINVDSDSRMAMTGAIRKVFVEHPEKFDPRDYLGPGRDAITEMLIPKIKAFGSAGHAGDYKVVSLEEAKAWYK
#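 40 nM FBPA preincubated 10 min at RT with compound (up to 57.5 uM final), then substrate plus GAPDH/TPI/NAD/arsenate coupling and diaphorase/resazurin added. Fluorescence read after 20 min at RT, 525/598 nm.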
# Hits are given with their value; n = inactive; u = inconclusive; x = not tested or not shown; + = active, no number; ! = not active in a repeat; [ ] = dose if it differs, or a comment. Only some compounds are listed: those with a hit (about 14% of all), similar ones and a draw of the others. Unless noted, the call rests on the fitted dose curve; in most records, active means well fitted curve in the direction sought with a large enough effect; inconclusive means small, poorly fitted or top-dose-only effect, or another doubt; inactive means no such curve, though single readings can be large; an effect the other way counts as inactive or inconclusive.
SMILES,LmPK inhibitor,CHX counter,NS1 inh,Shiga toxin inh,FBPA Giardia inh
CC(C)(CO)CNC(=O)CCc1nnc(CCCc2ccccc2)o1,n,22,n,n,n
COc1ccc(CNC(=O)CN2CCC(NC(=O)c3ccc(OC)cc3)CC2)cc1,n,n,n,n,n
CC(C)(C)c1ccc(O)c(N=Cc2cc3c(cc2[N+](=O)[O-])OCO3)c1,1.6µM,n,u,x,n
N=C(N)SCCCN,x,x,n,x,x
Cc1occc1C(=O)N/N=C/C=C/c1ccccc1,n,41,x,n,n
Cc1ccc2cc(CN(c3ccccc3C)S(=O)(=O)c3ccccc3)c(=O)[nH]c2c1,n,n,n,n,n
O=C(CCS(=O)(=O)c1ccc(Br)cc1)NC1CCCC1,n,n,n,n,n
Cc1ccccc1Nc1nc(N)nc(COC(=O)c2ccccc2)n1,n,81.5,n,78.9,n
Cc1noc(C)c1CCC(=O)N1CCCC(CCC(=O)NCc2ccc(F)c(F)c2)C1 (stereo not drawn),n,19,n,n,n
Nc1nccc(-c2ccc(-n3cccc3)cc2)n1,n,23,x,53,n
CCc1ccc2c(CN(CC)Cc3nc4ccccc4c(=O)[nH]3)cc(=O)oc2c1,n,n,n,n,n
CC(=O)Nc1ccc(NC(=O)Cc2ccc(F)cc2)cc1,n,n,n,n,n
CCN(C(=O)c1ccc2c(=O)n3c(nc2c1)CCCCC3)c1cc(OC)ccc1OC,n,n,n,n,n
O=C(CSc1ccc(-c2ccc(F)cc2)nn1)N1CCCc2ccccc21,n,n,n,n,n
Cc1ccccc1NC(=O)NC1CCCc2ccccc21 (stereo not drawn),n,n,n,n,n
Cn1cnnc1SCc1cccc(Br)c1,n,n,u,n,n
O=C(O)c1ccc(-c2c3nc(c(-c4ccc(C(=O)O)cc4)c4ccc([n-]4)c(-c4ccc(C(=O)O)cc4)c4nc(c(-c5ccc(C(=O)O)cc5)c5ccc2[n-]5)C=C4)C=C3)cc1.[Mn+3],x,n,x,n,n
CCc1ccc(NC(=O)CSCc2nc(N)nc(Nc3ccccc3CC)n2)cc1,n,n,n,n,n
CCN(CC)CCC(c1ccc2c(c1)OCO2)c1c(OC)cc(OC)c2c(C)cc(=O)oc12 (stereo not drawn),x,n,x,n,n
O=C(/C=C/c1cccc([N+](=O)[O-])c1)OCC(=O)c1ccccc1,n,n,n,n,n
CC1CC(=O)N(c2ccc(NCCc3ccccc3)c([N+](=O)[O-])c2)C1=O (stereo not drawn),n,31,x,68,n
CCNC(=S)N/N=C/c1sc(N2CCCCC2)nc1-c1cccs1,n,30,n,+,n
Nn1nnc2ccccc21,n,13.9,n,n,n
O=C(NCCOc1ccc(F)cc1)C1CCC(=O)N(CCN2CCOCC2)C1 (stereo not drawn),n,n,n,n,x
Cc1ccc(OCc2cc(C(=O)N3CCc4sccc4C3)no2)cc1C,n,n,n,n,x
SMILES,LmPK inhibitor,CHX counter,NS1 inh,Shiga toxin inh,FBPA Giardia inh
CCCCc1nc(SCC(=O)Nc2cccc(Cl)c2)n[nH]1,n,n,n,n,x
Cc1cccnc1Nc1nc(-c2ccc(O)cc2)cs1,n,50,n,157,n
CN1CCN(c2cc([N+](=O)[O-])ccc2Cl)CC1,n,n,x,n,n
C=COC(=O)CSc1nc(-c2cccs2)ccc1C#N,n,31.4,n,n,n
O=c1c2c3c(sc2nc2n1CCCCC2)CCCCC3,n,28.3,n,73.5,n
CCn1ncc(-c2csc(N)n2)c1C,n,26,x,n,n
Cc1ccc(NC(=O)COC(=O)CSC(=S)N2CCOCC2)cc1,n,27.1,n,n,n
Cc1ccc(-c2csc(NC(=O)CSc3nc(C)cs3)n2)cc1,n,42,n,111,n
CCOc1ccc(C(C)NC(=O)c2cc(=O)[nH]c3ccccc23)cc1OCC (stereo not drawn),n,n,n,n,n
O=C(CCC1N=C2c3ccccc3N=C(SCc3cccc(Cl)c3)N2C1=O)NCc1ccco1 (stereo not drawn),n,15,n,n,n
CC(C)c1ccc(NC(=O)c2ccc(Br)o2)cc1,n,40.3,n,50.2,n
Oc1ccc(N=Nc2n[nH]c(-c3ccccc3)n2)cc1,u,32.5,n,88.7,n
CN(C(=O)c1ccc(COc2ccccc2Br)o1)c1ccccc1,n,15,x,27,n
CCCC1(C(=O)OC)C=C2C(=C(C)C(=O)C2C)CN1 (stereo not drawn),x,x,x,x,n
O=C(CSc1ccc(Cl)cc1)NC1CCCC1,n,35,n,72,n
Oc1ccc(N=Nc2ccc(Br)cc2)c(O)c1,n,48,n,84,n
CC1CCN(C(=O)COC(=O)c2ccc3c(c2)OCO3)CC1,n,34,x,82,n
CN(c1ccc(C(=O)Nc2cccc(O)c2)cc1)S(=O)(=O)c1ccccc1,n,18.6,n,n,n
O=[N+]([O-])c1ccc(Sc2cccc3cccnc23)cc1,n,25.6,n,64.7,u
CCOC(=O)Nc1nc(-c2ccccc2)c(C)s1,x,x,n,x,x
Cc1ccc(C2CC(=O)Oc3c(C(C)C)ccc(C)c32)cc1 (stereo not drawn),x,n,x,n,n
CCN1C(=O)[C@H]2[C@H]3[C@H](O)[C@H](O)C/C(=N/O[C@@H](C)c4cc(-c5c(C)cc(C)cc5C)no4)[C@@H]3CC[C@@H]2C1=O,x,x,x,x,n[12.9 µM]
Cc1ccc(C(=O)OCC(=O)c2ccc(Cl)s2)s1,n,52.9,n,83.3,n
COc1ccc(NC(=S)NC(=O)/C=C/c2ccco2)cc1,n,43,x,101,n
Nc1nc2c(C(=O)N3CCOCC3)nnn2c2ccccc12,n,21,n,60,n
SMILES,LmPK inhibitor,CHX counter,NS1 inh,Shiga toxin inh,FBPA Giardia inh
CCCCNC(=S)Nc1ccc(C(F)(F)F)cc1,n,18.9,x,30.4,n
N#C/C(=C(\O)C(=O)O)c1ccc(-c2cccc3ccccc23)cc1,x,x,n,x,x
O=C(O)c1ccc2nc(-c3ccco3)c(-c3ccco3)nc2c1,n,n,n,n,6.29µM
CN(Cc1ccsc1)C(=O)Cn1cc(Br)ccc1=O,n,29,n,78,n
Cc1cc(C)cc(NCc2ccncc2)c1,n,n,u,n,n
CCCCC(=O)Nc1cc([N+](=O)[O-])ccc1Cl,n,n,n,n,n
CCCC(=O)NC1CCCc2c1cnn2-c1ccc(C)c(C)c1 (stereo not drawn),n,20,n,n,n
Cc1cccc(C)c1OCC(O)Cn1c2ccccc2c2ccccc21 (stereo not drawn),n,n,n,n,n
